Test [1] is described as follows: Nuclear factor erythroid 2-related factor 2/antioxidant responsive element (Nrf2/ARE) small molecule agonists: qHTS cell viability counter screen in human keratinocytes (AID 1919968; active means well fitted curve in the direction sought with a large enough effect in the repeat runs; an effect the other way counts as inactive or inconclusive; further: nearly all actives have a fitted effect of over 55% in size; further: potency means the concentration at half of the fitted maximal effect). An outline of the steps:
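Seed 1,500 KeratinoSens cells per well, then incubate 5 h at 37 C/5% CO2. Add compounds in DMSO and incubate 23 h. Add CellTiter-Fluor, wait 1 h and read fluorescence.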

Test [2] in a line: Nuclear factor erythroid 2-related factor 2/antioxidant responsive element (Nrf2/ARE) small molecule agonists: luciferase reporter gene qHTS assay in human keratinocytes (AID 1919969). Further: nearly all actives have a fitted effect of over 35% in size. Further: potency means the concentration at half of the fitted maximal effect. In general terms: In a reporter assay the amount or activity of a reporter protein is the signal.
The target of test [3] is KiSS-1 receptor (Homo sapiens) (UniProt Q969F8). Briefly: Human kisspeptin (KISS1R) small molecule agonists, calcium flux assay in KISS1R-HEK293 cells (AID 1920064; active means well fitted curve in the direction sought with a large enough effect in the repeat runs; an effect the other way counts as inactive or inconclusive). An outline of the steps: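 Cells plated and incubated 18 h; dye added, 1 h at 37 C; compounds in DMSO pinned in; signal read at 480/540 nm every second for 3 min. Each compound tested at 15 concentrations in triplicate.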
On the technique in general: A change in cytosolic calcium serves as a functional read-out for many receptors and channels.

Test [4] is described as follows: G protein-coupled receptor (GPCR) small molecule agonists, calcium flux assay: HEK293 wild type cell line counter screen (AID 1920065). In short, it runs like this: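 Counter-screen of the Tox21 10K library for non-specific calcium release: dye-loaded cells received compounds in DMSO and were monitored by kinetic fluorescence (480/540 nm, 3 min). Fifteen concentrations, run in triplicate.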

Test [5] can be described thus: p53 small molecule agonists, cell-based qHTS assay with human liver microsomes (AID 1963577). An outline of the steps: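 Fluorescence of the beta-lactamase reporter in p53RE-bla cells, detected with LiveBLAzer substrate (2 h, room temperature, dark), served as the read-out after 16 h compound exposure at 37 C with human liver microsomes and NADPH, each 0.5 mg/mL final.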
On the technique in general: qHTS replaces the single test concentration by a dilution series.

Test [6] can be described thus: p53 small molecule agonists, cell-based qHTS assay with rat liver microsomes (AID 1963578). An outline of the steps: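 Cells carrying a p53 response element–beta-lactamase reporter were plated and rested 5 h, then dosed with compound in DMSO plus rat liver microsomes and NADPH, each at 0.5 mg/mL final. After 16 h at 37 C, LiveBLAzer substrate was added for 2 h.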
Test [7] is described as follows: p53 small molecule agonists, cell-based qHTS assay with human liver microsomes: qHTS cell viability counter screen (AID 1963579). Further: nearly all actives have a fitted effect of over 45% in size. Further: potency means the concentration at half of the fitted maximal effect. In short, it runs like this:
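Cytotoxicity counter screen: p53RE-bla, 4,000 cells/well; 5 h settle, 37 C/5% CO2; cpd + HLM 0.5 mg/mL + NADPH 0.5 mg/mL (final); 16 h, 37 C; CellTiter-Glo, 30 min RT, luminescence.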

Test [8] is described as follows: p53 small molecule agonists, cell-based qHTS assay with rat liver microsomes: qHTS cell viability counter screen (AID 1963580). Further: nearly all actives have a fitted effect of over 45% in size. Further: potency means the concentration at half of the fitted maximal effect. In short, it runs like this:
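HCT-116 p53RE-bla, 4,000 cells/well, 5 h pre-incubation; cpd + rat liver microsomes 0.5 mg/mL + NADPH 0.5 mg/mL (final); 16 h, 37 C; CellTiter-Glo, 30 min RT; luminescence.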

Test [9] is described as follows: p53 small molecule agonists, cell-based qHTS assay: qHTS cell viability counter screen (AID 1963581). Further: nearly all actives have a fitted effect of over 45% in size. Further: potency means the concentration at half of the fitted maximal effect. In short, it runs like this: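 Cells: HCT-116 with p53 response element-driven beta-lactamase. Treatment: 16 h, 37 C, compounds in DMSO. Read: CellTiter-Glo luminescence after 30 min RT.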
A short description of test [10]: p53 small molecule agonists, cell-based qHTS assay (AID 1963582; active means well fitted activation curve with a large enough effect in the signal ratio in the repeat runs, not every such curve was filed as active; the % refers to the signal ratio). In short, it runs like this:
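Quantitative HTS in p53RE-bla cells: after a 5 h settling period, compounds delivered in DMSO were left on cells for 16 h at 37 C, and reporter induction was measured as fluorescence following 2 h substrate loading.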

The target in test [11] is 5-hydroxytryptamine receptor 2A (Homo sapiens) (UniProt P28223). Briefly: 5-hydroxytryptamine receptor 2A (HTR2A) small molecule antagonists, cell-based qHTS assay (AID 1963586). Further: nearly all actives have a fitted effect of over 45% in size. Further: potency means the concentration at half of the fitted maximal effect. An outline of the steps:
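Antagonist-mode intracellular calcium assay: DOI (4 nM) added after 5 min compound pre-incubation at room temperature to dye-loaded HTR2A-CHO cells. Fluorescence followed for 3 min, sampled every second.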

Test [12] has the same target. In words: 5-hydroxytryptamine receptor 2A (HTR2A) small molecule agonists, cell-based qHTS assay (AID 1963587). Further: nearly all actives have a fitted effect of over 30% in size. Further: potency means the concentration at half of the fitted maximal effect. In short, it runs like this:
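Kinetic calcium-flux fluorescence (2 min, 1 sec intervals) after compound addition in agonist mode. HTR2A-CHO cells were cultured 18 h, then dye-loaded 1 h at 37 C.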

Test [13] deals with Muscarinic acetylcholine receptor M1 (Homo sapiens) (UniProt P11229). Briefly: Cholinergic receptor muscarinic 1 (CHRM1) small molecule antagonists, cell-based qHTS assay (AID 1963588). Further: nearly all actives have a fitted effect of over 40% in size. An outline of the steps:
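CHRM1-CHO calcium-flux assay, antagonist mode. Cells were seeded 18 h, dye-loaded 1 h at 37 C and given compound for 5 min at RT, then acetylcholine was added at 50nM. FDSS fluorescence was read 3 min; 15 concentrations, three runs.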

The target is the same in test [14]. In words: Cholinergic receptor muscarinic 1 (CHRM1) small molecule agonists, cell-based qHTS assay (AID 1963589). Further: nearly all actives have a fitted effect of over 35% in size. Further: potency means the concentration at half of the fitted maximal effect. In short, it runs like this: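 Agonist-mode qHTS in CHO cells stably carrying human muscarinic M1. Intracellular calcium is tracked by fluorescence every second after compound transfer; each compound runs at 15 concentrations in three independent runs.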

The nature of test [15]: cAMP Responsive Elements (CRE) small molecule agonists, cell-based qHTS assay (AID 1963590). An outline of the steps: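 Agonist mode qHTS in CRE-bla HEK 293T cells: compounds dosed from DMSO for 3 h at 37 C/5% CO2, followed by LiveBLAzer B/G FRET substrate for 2 h at room temperature.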
A short description of test [16]: cAMP Responsive Elements (CRE) small molecule antagonists, cell-based qHTS assay (AID 1963591; active means well fitted inhibition curve with a large enough effect in the signal ratio in the repeat runs, not every such curve was filed as active; the % refers to the signal ratio). An outline of the steps: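 Antagonist mode: test compounds are co-incubated with the adenylyl cyclase activator NKH477 (0.25 uM final) on CRE-bla HEK293T cells for 3 h at 37 °C, followed by LiveBLAzer substrate loading.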
Test [17] has as its target Beta-2 adrenergic receptor (Homo sapiens) (UniProt P07550). In words: Adrenergic beta2 receptor (ADRB2) small molecule antagonists, cell-based qHTS assay (AID 1963592). Further: nearly all actives have a fitted effect of over 50% in size. Further: potency means the concentration at half of the fitted maximal effect. In short, it runs like this: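 Cells (CHO, stable ADRB2 overexpression) incubated 18-20hr at 37C; compounds added from DMSO; agonist mix (1nM isoproterenol, 100uM IBMX, 25uM Ro-20-1724) added; 0.5hr RT; d2-cAMP and anti-cAMP-cryptate added; 1hr RT; 665/615 nm read.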

The target is the same in test [18]. Briefly: Adrenergic beta2 receptor (ADRB2) small molecule agonists, cell-based qHTS assay (AID 1963593).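 Further: CHO cells stably overexpressing human ADRB2.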 In short, it runs like this: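 CHO cells stably over-expressing ADRB2 were plated overnight at 37C, then dosed with compounds plus a stimulation mix containing 100uM IBMX and 25uM Ro-20-1724 for 0.5hr at room temperature. cAMP was measured by HTRF competition, 1hr.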

Test [19] addresses D(2) dopamine receptor (Homo sapiens) (UniProt P14416). In words: Dopamine D2 receptor (DRD2) small molecule agonists, cell-based qHTS assay (AID 1963594). Further: nearly all actives have a fitted effect of over 35% in size. In short, it runs like this:
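cAMP accumulation in DRD2-HEK293 cells measured by HTRF after 1 h detection; compounds added 10 min before NKH477 (200nM […]) forskolin-analogue stimulation, 30 min at room temperature, with Ro20-1724 present at 0.1 mM final.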

The target is the same in test [20]. Briefly: Dopamine D2 receptor (DRD2) small molecule antagonists, cell-based qHTS assay (AID 1963595; active means well fitted inhibition curve with a large enough effect in the signal ratio in the repeat runs, with a control signal flat; the % refers to the signal ratio). In short, it runs like this: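 Stable D2 receptor HEK293 line, 24 h after seeding. Compound preincubated 10 min, then quinpirole (12 nM) with forskolin analogue NKH477 (200 nM), 30 min, room temperature. Detection by time-resolved FRET of cAMP.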

Several values for one entry are separate records, joined by “and”; a condition that tells them apart may be missing. Equal entries are not always repeated. Records with an inconclusive call do not appear. Where a structure was tested more than once in an assay, its records may differ in their call. Activity calls are given as the source filed them. Unless noted, the call rests on the fitted dose curve.

Chain of 5-hydroxytryptamine receptor 2A (Homo sapiens) (P28223 whole entry, looked up): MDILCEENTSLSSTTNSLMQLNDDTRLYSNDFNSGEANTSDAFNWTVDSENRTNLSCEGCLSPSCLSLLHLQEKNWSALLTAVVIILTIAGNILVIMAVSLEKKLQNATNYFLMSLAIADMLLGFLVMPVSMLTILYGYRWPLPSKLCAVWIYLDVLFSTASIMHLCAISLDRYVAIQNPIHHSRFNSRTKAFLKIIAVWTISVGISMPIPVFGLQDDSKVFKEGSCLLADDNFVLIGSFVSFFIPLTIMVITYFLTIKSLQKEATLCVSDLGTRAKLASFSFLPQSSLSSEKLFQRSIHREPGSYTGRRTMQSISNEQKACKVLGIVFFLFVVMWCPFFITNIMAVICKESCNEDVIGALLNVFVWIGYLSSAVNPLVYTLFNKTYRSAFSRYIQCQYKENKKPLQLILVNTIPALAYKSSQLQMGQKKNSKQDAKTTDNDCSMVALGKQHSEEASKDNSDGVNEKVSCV
Chain of Muscarinic acetylcholine receptor M1 (Homo sapiens) (P11229 whole entry, looked up): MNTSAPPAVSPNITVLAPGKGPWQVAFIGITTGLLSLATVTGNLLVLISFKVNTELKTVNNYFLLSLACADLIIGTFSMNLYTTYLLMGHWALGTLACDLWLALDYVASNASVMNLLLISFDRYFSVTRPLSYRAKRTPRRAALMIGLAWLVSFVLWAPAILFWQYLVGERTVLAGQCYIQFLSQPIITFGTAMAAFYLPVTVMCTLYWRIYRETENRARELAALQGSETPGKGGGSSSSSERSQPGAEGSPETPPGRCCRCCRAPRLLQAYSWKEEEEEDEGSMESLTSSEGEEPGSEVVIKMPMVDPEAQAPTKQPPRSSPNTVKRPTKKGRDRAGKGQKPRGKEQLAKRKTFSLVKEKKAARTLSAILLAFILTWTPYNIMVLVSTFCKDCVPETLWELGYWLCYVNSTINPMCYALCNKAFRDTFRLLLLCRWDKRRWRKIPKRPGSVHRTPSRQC
Chain of KiSS-1 receptor (Homo sapiens) (Q969F8 whole entry, looked up): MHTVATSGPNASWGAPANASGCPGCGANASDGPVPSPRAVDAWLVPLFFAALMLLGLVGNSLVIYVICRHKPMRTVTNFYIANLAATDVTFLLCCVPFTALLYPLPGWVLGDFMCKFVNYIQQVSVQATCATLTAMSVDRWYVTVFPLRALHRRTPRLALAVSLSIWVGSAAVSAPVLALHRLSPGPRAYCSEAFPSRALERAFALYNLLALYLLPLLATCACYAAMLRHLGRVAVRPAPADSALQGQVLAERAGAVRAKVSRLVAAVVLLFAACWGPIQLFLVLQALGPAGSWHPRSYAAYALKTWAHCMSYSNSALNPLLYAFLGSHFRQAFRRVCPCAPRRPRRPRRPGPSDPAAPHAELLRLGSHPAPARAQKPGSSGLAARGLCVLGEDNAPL
Chain of D(2) dopamine receptor (Homo sapiens) (P14416 whole entry, looked up): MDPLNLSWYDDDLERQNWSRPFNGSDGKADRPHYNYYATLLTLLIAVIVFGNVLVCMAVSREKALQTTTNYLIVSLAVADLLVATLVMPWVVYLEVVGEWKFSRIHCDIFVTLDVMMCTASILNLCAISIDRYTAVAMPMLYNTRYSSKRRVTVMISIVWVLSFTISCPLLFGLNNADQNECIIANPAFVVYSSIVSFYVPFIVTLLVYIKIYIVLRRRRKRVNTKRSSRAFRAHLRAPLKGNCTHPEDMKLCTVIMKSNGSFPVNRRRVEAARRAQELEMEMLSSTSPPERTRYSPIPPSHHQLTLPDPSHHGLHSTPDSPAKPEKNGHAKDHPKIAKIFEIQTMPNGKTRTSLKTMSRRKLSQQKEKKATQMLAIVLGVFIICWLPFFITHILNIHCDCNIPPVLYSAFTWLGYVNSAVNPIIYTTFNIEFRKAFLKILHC
Chain of Beta-2 adrenergic receptor (Homo sapiens) (P07550 whole entry, looked up): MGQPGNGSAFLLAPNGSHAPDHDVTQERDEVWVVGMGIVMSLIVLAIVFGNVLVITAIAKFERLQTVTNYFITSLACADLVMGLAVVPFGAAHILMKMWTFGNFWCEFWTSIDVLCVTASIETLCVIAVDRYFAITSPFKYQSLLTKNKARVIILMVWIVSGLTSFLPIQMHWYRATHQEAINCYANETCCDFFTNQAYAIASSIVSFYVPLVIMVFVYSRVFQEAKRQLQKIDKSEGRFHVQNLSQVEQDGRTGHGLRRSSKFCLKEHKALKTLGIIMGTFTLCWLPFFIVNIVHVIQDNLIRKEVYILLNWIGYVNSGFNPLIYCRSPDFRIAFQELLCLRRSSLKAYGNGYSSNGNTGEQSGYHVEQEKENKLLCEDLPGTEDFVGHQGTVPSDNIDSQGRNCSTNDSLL

`C=C(C)C#N`: the Potency entry in [1], in test [2], in test [3], in test [4], in [5] and in test [6] was “inactive” throughout. Besides, the Potency entry in test [7], in test [8], in test [9], in [10], in [11] and in [12] was “inactive” each time. Also, the Potency entry in test [13], in [14], in test [15], in test [16], in test [17] and in [18] was “inactive” throughout. Further, the Potency result in [19] and in test [20] was “inactive” in each case.

Take `CC(C)(C)CC(C)(C)c1ccc(O)cc1`: the Potency in [1] was 27.3 µM (active); in test [7], 16.2 µM (active) and inactive; in test [8], 37.4 µM (active) and inactive; in test [9], 43.2 µM (active); in test [11], 18.8 µM (active) and inactive; in test [12], 34.7 µM (active). In addition, the Potency in [14] was 49 µM (active) and inactive. The Potency entry in test [2], in test [3], in test [4], in [5], in test [6] and in [17] was “inactive” each time. Moreover, in [19], the Potency entry is “inactive”.

Consider `ClCCN1CCCC1`, for which the Potency entry in test [1], in test [2], in test [3], in test [4], in [5] and in test [6] was “inactive” throughout. The Potency entry in test [8], in test [9], in test [10], in [11], in test [12] and in test [13] was “inactive” in each case. The Potency result in test [14], in test [15], in test [16], in test [18] and in test [19] was “inactive” each time.

Regarding `CC1(C)CC(=O)CC(C)(C)N1[O]`, the Potency entry in test [1], in test [2], in test [3], in test [4], in test [5] and in [6] was “inactive” each time. The Potency result in [7], in test [9], in test [11], in test [12], in test [13] and in [14] was “inactive” throughout. In addition, the Potency result in test [15], in test [16], in test [17], in test [18], in test [19] and in test [20] was “inactive” throughout.

With `CC(C)OS(C)(=O)=O`, the Potency result in test [1], in [2], in test [3], in test [4], in test [5] and in test [6] was “inactive” in each case. Moreover, the Potency entry in test [7], in test [8], in [9], in [10], in test [11] and in test [12] was “inactive” throughout. In addition, the Potency entry in test [13], in [14], in [15], in test [16], in [17] and in test [18] was “inactive” each time. Further, the Potency result in test [19] and in [20] was “inactive” each time.

Turning to `Cc1cc(N=Nc2ccccc2C)ccc1N`, the Potency in test [1] is 54.5 µM (active) and inactive. For the same molecule, the Potency result in test [2], in test [3], in test [4], in test [5], in test [6] and in test [7] was “inactive” each time. The Potency entry in [8], in [9], in [11], in test [12], in test [13] and in test [14] was “inactive” in each case. For the same molecule, the Potency entry in test [17] and in test [20] was “inactive” throughout.

For `Cc1ncc(CNC(=O)N(CCCl)N=O)c(N)n1`, the Potency result in [1], in test [2], in test [3], in test [4], in test [5] and in [6] was “inactive” each time. Moreover, the Potency entry in [7], in test [8], in [9], in test [10], in [11] and in test [12] was “inactive” each time. The Potency entry in test [13], in test [14], in test [15], in test [16], in [17] and in [18] was “inactive” each time. The Potency result in [19] and in test [20] was “inactive” each time.

For `Oc1ccc(Cl)cc1Cc1ccccc1`, the Potency was 43.3 µM (active) and 31 µM (active) in test [1]; 22 µM (active) and inactive in [2]; “inactive and 41.3 µM (active)” in test [7]; 45.7 µM (active) and inactive in test [8]; 61.9 µM (active) and inactive in test [17]. For the same molecule, the Potency result in test [3], in test [4], in test [5], in test [6], in [9] and in test [11] was “inactive” in each case. For the same molecule, the Potency entry in test [13], in test [15], in [16], in test [18], in test [19] and in [20] was “inactive” throughout.

Values taken from PubChem BioAssay (Tox21).
